FBPA Giardia inh = qHTS Assay for Inhibitors of Fructose-1,6-bisphosphate Aldolase from Giardia Lamblia; purified Giardia FBPA; 290,000 tested, 0.71% active; AID 2451, 2010; Potency, µM (titrated, usually from 59.6 µM), for inactives: top-dose activity, negative = inhibition, usual class: inhibitors; A8B2U2; note: potency is the fitted concentration of half-maximal effect; % is set by controls: 0 for no effect and ±100 for the full control effect; nearly all actives have a fitted effect of over 55% in size
Target sequence (A8B2U2 whole entry, looked up): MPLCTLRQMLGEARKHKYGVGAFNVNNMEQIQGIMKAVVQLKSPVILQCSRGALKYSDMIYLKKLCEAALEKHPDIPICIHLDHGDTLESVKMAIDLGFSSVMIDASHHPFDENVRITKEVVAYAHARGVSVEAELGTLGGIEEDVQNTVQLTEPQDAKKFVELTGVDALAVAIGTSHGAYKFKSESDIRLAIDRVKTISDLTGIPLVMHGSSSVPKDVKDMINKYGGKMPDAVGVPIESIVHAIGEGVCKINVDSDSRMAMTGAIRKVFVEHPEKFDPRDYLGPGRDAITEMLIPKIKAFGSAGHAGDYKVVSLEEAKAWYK
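40 nM FBPA preincubated 10 min at RT with compound (up to 57.5 uM final), then substrate plus GAPDH/TPI/NAD/arsenate coupling and diaphorase/resazurin added. Fluorescence read after 20 min at RT, 525/598 nm.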
TbPYK inhibitor = qHTS of Trypanosoma Brucei Inhibitors; pyruvate kinase (Trypanosoma brucei), Q57TT1; TbPYK enzyme, Kinase-Glo Plus ATP luminescence, 45 min; Potency, µM (titrated, usually from 76.8 µM), for inactives: at the top dose activity, negative = inhibition, usual class: inhibitors; 410,000 tested, 0.12% active; note: potency is the fitted concentration of half-maximal effect; % is set by controls: 0 for no effect and ±100 for the full control effect; nearly all actives have a fitted effect of over 50% in size
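Quantitative HTS: titrated library compounds versus trypanosomal pyruvate kinase in TEA buffer (pH 7.2) containing KCl, MgCl2, BSA and Tween-20. Reactions were initiated with ADP, 130 uM final. Kinase-Glo Plus luminescence was read after 45 min at RT.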
Sm TGR inh = qHTS Assay for the Inhibitors of Schistosoma Mansoni Peroxiredoxins | 360,000 tested, 3% active | Schistosoma mansoni thioredoxin glutathione reductase (TGR), Q962Y6 | Potency, µM (titrated, usually from 114 µM), without a hit: at the top dose activity change, negative = inhibition, actives largely listed as inhibitors | purified TGR, DTNB reduction, TNB absorbance 405 nm; note: potency is the fitted concentration of half-maximal effect; % is set by controls: 0 for no effect and ±100 for the full control effect; nearly all actives have a fitted effect of over 60% in size
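Kinetic colorimetric format: TGR-catalysed, NADPH-driven DTNB reduction monitored via TNB absorbance. Enzyme dispensed at 20 nM; compound exposure 15 min at room temperature before reaction start.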
Shiga toxin inh = A qHTS for Small Molecule Inhibitors of Shiga Toxin; AID 2315, 2010; 290,000 tested, 9.2% active; Vero cells, Shiga toxin protein synthesis inhibition reporter; inhibition, % at 38.7 µM; in the data active = inhibition mostly above about 28%, no sharp cut-off; inactive = mostly below about 43%; note: 0% is about no effect
Cycloheximide cs = Cycloheximide Counterscreen for Small Molecule Inhibitors of Shiga Toxin | cell reporter, cycloheximide protein synthesis inhibition counterscreen | max response, % | 300,000 tested, 12% active | AID 2314, 2010; in the data active = max response mostly above about 13%, no sharp cut-off; inactive = mostly below about 14%; note: read at 38.3 µM for the half of the compounds with a filed dose; 0% is about no effect
LmPK inhibitor = qHTS Assay for Inhibitors of Leishmania Mexicana Pyruvate Kinase (LmPK) | Q27686 | purified LmPK, Kinase-Glo ATP luminescence, 1 h | Potency, µM (titrated, usually from 57.5 µM), for inactives: at the top dose activity change, negative = inhibition, most hits filed as inhibitors | 290,000 tested, 0.37% active | AID 1721, 2009; note: potency is the fitted concentration of half-maximal effect; % is set by controls: 0 for no effect and ±100 for the full control effect
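In 50 mM imidazole pH 7.2 with 7 mM MgCl2, LmPK (0.1 nM) turned over PEP (0.5 mM) and ADP (0.1 mM) for 1 h at room temperature. Luciferase read-out of ATP.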
Starred values were filed as active, the others as inactive; ? = inconclusive; · = not tested or not shown; [ ] = dose if it differs, or a comment. Many of the other results were omitted from the sample, so hits are more common in it than they were. Unless noted, calls come from the whole dose curve; as a rule, active = well fitted curve in the direction sought with a large enough effect; inconclusive = small, poorly fitted or top-dose-only effect, or another doubt; inactive = no such curve, though single readings can be large; an effect the other way counts as inactive or inconclusive.

SMILES	FBPA Giardia inh	TbPYK inhibitor	Sm TGR inh	Shiga toxin inh	Cycloheximide cs	LmPK inhibitor
C=CCNCCOCCOc1ccc(C)cc1Br	-17%	39%	-6%	47	28*	-1%
O=C(COC(=O)c1ccccn1)Nc1ccc2c(c1)OCCO2	·	1%	·	·	·	·
Nc1c(C(=O)NCc2ccco2)c2nc3ccccc3nc2n1CCc1ccccc1	?	1%	20µM*	17	8	4%
CCCC(=O)Nc1ccc2c(c1)nc(CCN1CCC(C)CC1)n2C	·	1%	·	·	·	·
Cc1nc(-c2ccc(C)c(N3CCN(C(=O)Nc4ccc(Br)cc4)CC3)c2)no1	·	-8%	6%	·	·	·
Cc1cc(C)nc(SCC(=O)Nc2ccc3c(c2)OCO3)n1	0%	-1%	0%	8	8	1%
Cn1c(-c2ccccc2)cnc1NCc1cccc([N+](=O)[O-])c1	?	-13%	12%	15	3	0%
Cc1cc(/C(N)=N/OC(=O)Nc2ccc(Cl)cc2)no1	0%	-2%	-12%	55*	27*	1%
Cc1ccc(S(=O)(=O)N2CCCOC2CNC(=O)C(=O)NCCc2c[nH]c3ccccc23)cc1 (stereo not given)	2%	-8%	4%	96*	73*	5%
COc1ccc(C(=O)CSc2cc(C)[nH]c(=O)n2)cc1	-12%	1%	-2%	64*	40*	0%
O=C(c1csnn1)N1CCC[C@@]2(CCN(Cc3ccccc3)C2)C1	-6%	1%	·	·	·	·
COc1ccc(NC(=O)CSc2nnc3n2CCCCC3)cc1S(=O)(=O)N1CCOCC1	·	9%	-13%	·	·	·
CCN(CC)CCOC(=O)c1ccc2c(c1)OCCO2	-2%	-3%	-14%	29	16	5%
C=CCn1c(C)cc(C)c(C#N)c1=O	13%	-4%	-1%	34	0	6%
O=C(OCC(=O)c1ccc[nH]1)c1ccc(Cl)c(Cl)c1	·	-2%	·	·	·	·
O=C(Nc1ccc2oc(-c3cccnc3)nc2c1)c1cccnc1	-19%	2%	-22%	34	-2	6%
Cc1ccccc1NC(=O)CSc1nnc(-c2cccc(Cl)c2)o1	·	1%	1%	·	·	·
COC(=O)c1ccc(NC(=O)c2cc(S(=O)(=O)N3CCc4ccccc43)cn2C)cc1	·	-1%	-19%	·	·	·
S=C(c1ccc(Br)cc1)N1CCCC1	2%	-12%	-2%	-3	-1	0%
Cc1cc(C)cc(NC(=O)c2cccc(N3CCCS3(=O)=O)c2)c1	·	0%	0%	·	·	·
CC(=O)c1ccc(OCc2cc(C(=O)N3CCC(c4ccncc4)CC3)no2)cc1	5%	1%	45µM*	23	8	1%
CCOc1ccc(NC(=O)c2ccc(NC(=O)c3ccc(CN4CCOCC4)cc3)cc2)cc1	0%	-3%	0%	32	6	-2%
CSc1ccc(N2C(=O)NC3(CCCCC3)C2=O)cc1	0%	-1%	114%[11.4 µM]	26	18*	1%
CC(=O)COC(=O)c1ccc2noc(-c3ccccc3)c2c1	-6%	-1%	-24%	59*	14*	-7%
CC1=C(C(=O)N(C)C)CC(CC(=O)NC2CCCCC2)C(=O)N1Cc1ccccc1 (stereo not given)	·	0%	·	·	·	·
SMILES	FBPA Giardia inh	TbPYK inhibitor	Sm TGR inh	Shiga toxin inh	Cycloheximide cs	LmPK inhibitor
COc1ccc(NC(=O)c2ccccc2-c2ccccc2C(=O)O)cc1	-6%	0%	-29%	-5	-1	1%
Cc1[nH]cnc1C(=O)N/N=C/c1c(Cl)cccc1Cl	-2%	?	-2%	46	36*	?
CCOc1cc(CNCCSc2nnnn2C)cc(Cl)c1OCc1ccc(Cl)cc1	·	0%	0%	·	·	·
CCN(CC)C(=O)c1ccc2c(c1)C1C(Cl)C(Sc3ccccc3[N+](=O)[O-])CC1C(C(=O)O)N2 (stereo not given)	-23%	-26%	3.2µM*	-6	2	?
C(=C\c1ccco1)/C1=NN(c2ccccc2)C(c2ccco2)C1 (stereo not given)	-17%	-11%	28µM*	80*	40*	-2%
CCCC(=O)Nc1ncnc2c1ncn2[C@@H]1O[C@H]2COP(=O)(O)O[C@@H]2[C@@H]1OC(=O)CCC	-8%[21.7 µM]	·	·	·	·	·
Cc1[nH]c2ccccc2c(=O)c1C(=O)/C=C/c1ccccc1	-5%	0%	32µM*	-25	-2	-1%
Cc1c(C)n(O)c2ccc3nonc3c12	?	-8%	?	-11	1	-1%
COc1cccc(-c2cc(C(=O)N3CCc4ccccc4C3)no2)c1	-11%	-16%	-3%	6	17*	0%
CC1(C)C(=O)Nc2ccccc2N1C(=O)Cn1ncc(Cl)c(Cl)c1=O	1%	3%	10µM*	-28	-8	4%
C[C@H]1C2=C3C(CC[C@H]4C(OCc5ccc(F)cc5C(F)(F)F)OC[C@](C)([C@@H]34)N(C(=O)OC(C)(C)C)C2)C2COC(=O)OCC21 (stereo not given in full)	1%	·	·	·	·	·
CCc1nc2c(OCCOc3ccc(F)cc3)cccn2c1N(C)C(=O)c1ccc(C)cc1	·	-7%	·	·	·	·
CCN(CC)c1ccc(C=Nc2ccc(N(C)C)cc2)c(O)c1	?	-23%	-20%	91*	54*	3%
COc1cccc(NC(=O)CSc2cc(C)[nH]c(=O)n2)c1	·	1%	-3%	·	·	·
O=C(Nc1cccc2ccccc12)OCc1cncs1	0%	0%	11%	32*	24*	-5%
CC(=O)OC[C@@H]1CN(Cc2ccccc2)C[C@H](n2cnc3c(NC4CCCC4)ncnc32)O1	·	1%	·	·	·	·
Cc1cc(CNC(=O)C2(C(F)(F)F)C/C(=C\Cc3ccccc3)CCCO2)nn1C (stereo not given)	5%	-8%	·	-4	-2	·
O=C(CSc1ncccc1-c1nc2ccccc2[nH]1)N1CCN(c2ccccc2F)CC1	-23%	-1%	-3%	54	56*	3%
COC(=O)CCCn1nc(NC(=O)COc2ccc(F)cc2)cc1C	3%	1%	-4%	-4	-2	6%
CC1CCCN(C(=O)CSc2nnc(-c3cccs3)o2)C1 (stereo not given)	·	-2%	-5%	64*	39*	0%
O=C(NCc1ccncc1)Nc1ccc2c(c1)OCO2	-1%	-2%	9%	41*	26*	-1%
O=C(Nc1ccc(Br)cc1)c1cc([N+](=O)[O-])cc([N+](=O)[O-])c1	0%	-27%	-19%	·	-3	8%
CCN(CC(=O)Nc1ccc(NC(C)=O)cc1)C(=O)CN1C(=O)NC(C)(c2ccc3ccccc3c2)C1=O (stereo not given)	·	-5%	·	·	·	·
COc1cccc(N2CCN(c3cnc4ccccc4n3)CC2)c1	-9%	-2%	8%	94*	36*	4%
O=C1C(=O)N(c2cccc(Cl)c2)C(c2ccccc2[N+](=O)[O-])/C1=C(\O)c1ccccc1 (stereo not given)	?	1%	-5%	37	19*	-1%
Cc1ccc(NC(=S)N2CCCCC2)cc1C	-17%	-3%	-6%	43*	20*	1%
CC1(C)CC(=O)C(C=NCCN2CCN(C3CC(=O)N(c4ccc(Br)cc4)C3=O)CC2)=C(O)C1 (stereo not given)	4%	2%	50µM*	-5	-3	-7%
